Laboratory results as given in the supplement of paper PMC10515830.
Counter-ions that a name gives are not always drawn.

Experiments:
Conditions in all cases: 10 µM; exposure time 6 h
[1] = tested on: Danio rerio larvae (5 dpf); assay: difference in excitability vs DMSO (percentage points); higher = more excitable than DMSO
Summary of the method: (§1)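 Wild-type zebrafish larvae at 5 dpf were kept in 96-well plates and exposed for 6 h to 100 µL egg water holding library compound at a final concentration of 10 µM. From 3 h into exposure, the plates were held at 28.5 ℃ and photographed every 6 s through a 3-h programme of moving lines and 100 ms, 400Hz tones. Each behaviour was scored by Z-LaP Tracker, a DeepLabCut model, and averaged over 48 larvae per compound. Every value gives the compound mean minus the vehicle control mean, in percentage points.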

[2] = tested on: Danio rerio larvae (5 dpf); assay: difference in startle response vs DMSO (percentage points); higher = stronger startle than DMSO
Summary of the method: as §1

[3] = tested on: Danio rerio larvae (5 dpf); assay: difference in activity during first hour vs DMSO (percentage points); higher = more activity than DMSO
Summary of the method: as §1

[4] = tested on: Danio rerio larvae (5 dpf); assay: difference in habituation to acoustic stimuli vs DMSO (percentage points); higher = more habituation than DMSO
Summary of the method: as §1

[5] = tested on: Danio rerio larvae (5 dpf); assay: difference in combined optomotor response to red, green and blue moving lines vs DMSO (percentage points); higher = stronger optomotor response than DMSO
Summary of the method: as §1

Question: With CCN(CC)CCOc1ccc(C(=C(Cl)c2ccccc2)c2ccccc2)cc1 [Clomiphene (citrate)] as the compound, how does the difference in excitability [1] read?
Answer: -9.14

Question: And the “difference in startle response” value [2]?
Answer: 5.47

Question: What about the “difference in activity during first hour” value [3] of the same compound?
Answer: -4.03

Question: What about the “difference in habituation to acoustic stimuli” value (“difference in habituation” below) [4] of the same compound?
Answer: -5.11

Question: And the difference [5]?
Answer: -16.4

Question: CC[C@@H]1/C=C(\C)C[C@H](C)C[C@H](OC)[C@H]2O[C@@](O)(C(=O)C(=O)N3CCCC[C@H]3C(=O)O[C@H](/C(C)=C/[C@@H]3CC[C@H](Cl)[C@H](OC)C3)[C@H](C)[C@@H](O)CC1=O)[C@H](C)C[C@@H]2OC [Pimecrolimus] was tested. Which difference in excitability [1] did it give?
Answer: 12

Question: And the “difference in startle response” value [2]?
Answer: -9.07

Question: And the “difference in activity during first hour” value [3]?
Answer: 23

Question: What about the “difference in habituation” value [4] of the same compound?
Answer: -1.18

Question: And the difference [5]?
Answer: -12.6

Question: COc1ccc2c(c1)c(CC(=O)O)c(C)n2C(=O)c1ccc(Cl)cc1 [Indomethacin] was tested. Which difference in excitability [1] did it give?
Answer: -1.03

Question: What about the “difference in startle response” value [2] of the same compound?
Answer: 1.79

Question: What about the “difference in activity during first hour” value [3] of the same compound?
Answer: 2.47

Question: What about the “difference in habituation” value [4] of the same compound?
Answer: 6.54

Question: And the difference [5]?
Answer: 1.47

Question: How did the difference in excitability [1] turn out when COc1cc2nccc(Oc3ccc(NC(=O)NC4CC4)c(Cl)c3)c2cc1C(N)=O [Lenvatinib] was run?
Answer: 13.6

Question: And the “difference in startle response” value [2]?
Answer: 6.75

Question: And the “difference in activity during first hour” value [3]?
Answer: -8.05

Question: What about the “difference in habituation” value [4] of the same compound?
Answer: 1.57

Question: What about the difference [5] of the same compound?
Answer: 10.3

Question: Which results are given for CCc1c(Cl)c(O)c(Cl)c(O)c1C(=O)O[C@H]1[C@H](O)[C@H](OC)[C@H](OCC2=CC=CC[C@H](O)C(C)=C[C@H](CC)[C@@H](O[C@@H]3OC(C)(C)C(OC(=O)C(C)C)[C@H](O)[C@@H]3O)C(C)=CC(C)=CC[C@@H]([C@@H](C)O)OC2=O)O[C@@H]1C (stereo not given in full) [Fidaxomycin]?
Answer: difference in excitability [1]: 1.12; difference in startle response [2]: 8.11; difference in activity during first hour [3]: 12.6; difference in habituation to acoustic stimuli [4]: 4.21; difference [5]: 4.75

Question: How did the difference in excitability [1] turn out when C[C@](N)(Cc1ccc(O)cc1)C(=O)O [Metyrosine] was run?
Answer: 0.523

Question: And the “difference in startle response” value [2]?
Answer: 8.55

Question: And the “difference in activity during first hour” value [3]?
Answer: -8.67

Question: And the “difference in habituation” value [4]?
Answer: 12.3

Question: And the difference [5]?
Answer: -4.59

Question: For CC1(C)S[C@@H]2[C@H](NC(=O)COc3ccccc3)C(=O)N2[C@H]1C(=O)O [Penicillin V (potassium salt)], which difference in excitability [1] is on record?
Answer: -4.2

Question: What about the “difference in startle response” value [2] of the same compound?
Answer: 2.03

Question: And the “difference in activity during first hour” value [3]?
Answer: 11

Question: What about the “difference in habituation” value [4] of the same compound?
Answer: 4.18

Question: What about the difference [5] of the same compound?
Answer: -1.93

Question: How did the difference in excitability [1] turn out when COc1cc2nc(N3CCN(C(=O)C4COc5ccccc5O4)CC3)nc(N)c2cc1OC (stereo not given) [Doxazosin (mesylate)] was run?
Answer: 25

Question: And the “difference in startle response” value [2]?
Answer: 8.69

Question: What about the “difference in activity during first hour” value [3] of the same compound?
Answer: 7.65

Question: What about the “difference in habituation” value [4] of the same compound?
Answer: -8.22

Question: And the difference [5]?
Answer: -5.73

Question: With CN(C)CCCC1(c2ccc(F)cc2)OCc2cc(C#N)ccc21 (stereo not given) [Citalopram (hydrobromide)] as the compound, how does the difference in excitability [1] read?
Answer: 8.67

Question: And the “difference in startle response” value [2]?
Answer: -1.92

Question: And the “difference in activity during first hour” value [3]?
Answer: -12.8

Question: And the “difference in habituation” value [4]?
Answer: -3.86

Question: What about the difference [5] of the same compound?
Answer: -4.06

Question: How did the difference in excitability [1] turn out when NCCS [Cysteamine (hydrochloride)] was run?
Answer: 4.79

Question: What about the “difference in startle response” value [2] of the same compound?
Answer: 3.78

Question: What about the “difference in activity during first hour” value [3] of the same compound?
Answer: 3.89

Question: And the “difference in habituation” value [4]?
Answer: 0.254

Question: And the difference [5]?
Answer: 14.5

Question: Which difference in excitability [1] does the source give for CCOC(=O)c1ccc(C#Cc2ccc3c(c2)C(C)(C)CCS3)nc1 [Tazarotene] here?
Answer: 13.2

Question: What about the “difference in startle response” value [2] of the same compound?
Answer: -9.42

Question: And the “difference in activity during first hour” value [3]?
Answer: 54.2

Question: And the “difference in habituation” value [4]?
Answer: -9.47

Question: What about the difference [5] of the same compound?
Answer: -15.1

Question: Which results are given for Cc1ccc(NC(=O)c2ccc(CN3CCN(C)CC3)cc2)cc1Nc1nccc(-c2cccnc2)n1 [Imatinib (mesylate)]?
Answer: difference in excitability [1]: 13.1; difference in startle response [2]: 1.01; difference in activity during first hour [3]: -9.06; difference in habituation to acoustic stimuli [4]: 5.17; difference [5]: -1.23

Question: With O=NN(CCCl)C(=O)NCCCl [Carmustine] as the compound, how does the difference in excitability [1] read?
Answer: -3.21

Question: What about the “difference in startle response” value [2] of the same compound?
Answer: 2.25

Question: And the “difference in activity during first hour” value [3]?
Answer: 1.68

Question: What about the “difference in habituation” value [4] of the same compound?
Answer: 0.0979

Question: And the difference [5]?
Answer: 11.5

Question: What does the source list for Cc1[nH]c(=O)c(C#N)cc1-c1ccncc1 [Milrinone]?
Answer: difference in excitability [1]: -4.22; difference in startle response [2]: -1.03; difference in activity during first hour [3]: 2.14; difference in habituation to acoustic stimuli [4]: 0.444; difference [5]: 8.34

Question: How did the difference in excitability [1] turn out when O=C1NC(=O)C(c2ccccc2)(c2ccccc2)N1 [Phenytoin] was run?
Answer: -0.551

Question: What about the “difference in startle response” value [2] of the same compound?
Answer: -0.35

Question: And the “difference in activity during first hour” value [3]?
Answer: -12.3

Question: What about the “difference in habituation” value [4] of the same compound?
Answer: 5.69

Question: And the difference [5]?
Answer: 0.724

Question: Which difference in excitability [1] does the source give for CCc1nc(N)nc(N)c1-c1ccc(Cl)cc1 [Pyrimethamine] here?
Answer: 12.2

Question: What about the “difference in startle response” value [2] of the same compound?
Answer: 1.26

Question: What about the “difference in activity during first hour” value [3] of the same compound?
Answer: 9.34

Question: And the “difference in habituation” value [4]?
Answer: -3.84

Question: And the difference [5]?
Answer: 5.09

Question: C=CC(N)CCC(=O)O (stereo not given) [Vigabatrin] was tested. Which difference in excitability [1] did it give?
Answer: -1.24

Question: What about the “difference in startle response” value [2] of the same compound?
Answer: 5.92

Question: What about the “difference in activity during first hour” value [3] of the same compound?
Answer: 1.31

Question: What about the “difference in habituation” value [4] of the same compound?
Answer: 1.13

Question: And the difference [5]?
Answer: -0.249

Question: Which difference in excitability [1] does the source give for Nc1nc2[nH]cc(CCc3ccc(C(=O)N[C@@H](CCC(=O)O)C(=O)O)cc3)c2c(=O)[nH]1 [Pemetrexed (sodium salt hydrate)] here?
Answer: 7.7

Question: What about the “difference in startle response” value [2] of the same compound?
Answer: -0.109

Question: And the “difference in activity during first hour” value [3]?
Answer: -1.67

Question: What about the “difference in habituation” value [4] of the same compound?
Answer: 4.63

Question: What about the difference [5] of the same compound?
Answer: 5.29

Question: How did the difference in excitability [1] turn out when CC(C)C[C@H](NC(=O)[C@H](CCc1ccccc1)NC(=O)CN1CCOCC1)C(=O)N[C@@H](Cc1ccccc1)C(=O)N[C@@H](CC(C)C)C(=O)[C@@]1(C)CO1 [Carfilzomib] was run?
Answer: 5.53

Question: And the “difference in startle response” value [2]?
Answer: -0.402

Question: What about the “difference in activity during first hour” value [3] of the same compound?
Answer: 4.53

Question: What about the “difference in habituation” value [4] of the same compound?
Answer: 2.38

Question: What about the difference [5] of the same compound?
Answer: 4.24

Question: COc1ccc([C@@H]2Sc3ccccc3N(CCN(C)C)C(=O)[C@@H]2OC(C)=O)cc1 [Diltiazem (hydrochloride)] was tested. Which difference in excitability [1] did it give?
Answer: 8.73

Question: What about the “difference in startle response” value [2] of the same compound?
Answer: -1.93

Question: And the “difference in activity during first hour” value [3]?
Answer: 11.2

Question: And the “difference in habituation” value [4]?
Answer: -8.44

Question: What about the difference [5] of the same compound?
Answer: 1.27

Question: CC(C)(O)CNc1nc(Nc2ccnc(C(F)(F)F)c2)nc(-c2cccc(C(F)(F)F)n2)n1 [Enasidenib] was tested. Which difference in excitability [1] did it give?
Answer: 15.7

Question: And the “difference in startle response” value [2]?
Answer: -3.05

Question: And the “difference in activity during first hour” value [3]?
Answer: 12.8

Question: And the “difference in habituation” value [4]?
Answer: -6.3

Question: What about the difference [5] of the same compound?
Answer: 2.71

Question: Which difference in excitability [1] does the source give for C/C(=C\c1csc(C)n1)[C@@H]1C[C@@H]2O[C@]2(C)CCC[C@H](C)[C@H](O)[C@@H](C)C(=O)C(C)(C)[C@@H](O)CC(=O)N1 [Ixabepilone] here?
Answer: 0.28

Question: What about the “difference in startle response” value [2] of the same compound?
Answer: -3.45

Question: What about the “difference in activity during first hour” value [3] of the same compound?
Answer: 16.6

Question: And the “difference in habituation” value [4]?
Answer: 5.42

Question: What about the difference [5] of the same compound?
Answer: -1.72

Question: Which results are given for Cc1c(-c2ccc(O)cc2)n(Cc2ccc(OCCN3CCCCCC3)cc2)c2ccc(O)cc12 [Bazedoxifene (acetate)]?
Answer: difference in excitability [1]: 9.87; difference in startle response [2]: 1.08; difference in activity during first hour [3]: -9.97; difference in habituation to acoustic stimuli [4]: -5.25; difference [5]: -3.93

Question: Which results are given for NCCc1ccc(O)c(O)c1 [Dopamine (hydrochloride)]?
Answer: difference in excitability [1]: 4.19; difference in startle response [2]: -3.68; difference in activity during first hour [3]: 12.6; difference in habituation to acoustic stimuli [4]: 4.17; difference [5]: 2.15
